FBPA Giardia inh – blocks Giardia fructose-bisphosphate aldolase activity | Potency, µM (titrated, usually from 59.6 µM), usual class: inhibitors | AID 2451 | purified Giardia FBPA | actives 0.71% (n = 290,000) | A8B2U2; note: nearly all actives have a fitted effect of over 55% in size
Target sequence (A8B2U2 whole entry, looked up): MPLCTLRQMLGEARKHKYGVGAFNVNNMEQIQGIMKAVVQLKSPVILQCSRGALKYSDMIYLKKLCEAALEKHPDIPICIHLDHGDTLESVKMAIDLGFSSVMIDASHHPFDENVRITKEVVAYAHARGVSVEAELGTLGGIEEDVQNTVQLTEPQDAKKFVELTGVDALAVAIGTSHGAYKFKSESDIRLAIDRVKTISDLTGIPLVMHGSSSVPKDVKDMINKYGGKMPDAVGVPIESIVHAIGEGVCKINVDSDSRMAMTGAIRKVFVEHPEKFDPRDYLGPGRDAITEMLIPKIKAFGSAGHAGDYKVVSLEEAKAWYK
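Giardia FBPA (40 nM reagent) was preincubated 10 min at RT with compound (up to 57.5 uM final), then substrate plus GAPDH/TPI/NAD/arsenate coupling system with diaphorase/resazurin was added; resorufin fluorescence (525/598 nm) was read after 20 min.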
HCMV inh – blocks human cytomegalovirus replication. HFF cells, HCMV-luciferase reporter, 72 h; active compounds read low. activity change, negative = inhibition, % at 57.5 µM. actives 4.5% (n = 410,000). AID 1259415; in the data active = activity change below about -60%; inconclusive = no clear call, values can overlap the other calls; inactive = above about -39%
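Inhibition of viral replication was scored as loss of reporter luminescence in HFFs infected with HCMV-luciferase (MOI 1 PFU/cell) for 72 h; compounds tested at 2 doses, normalized to buffer and Salinomycin controls.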
Pf growth 48h – P. falciparum growth inhibition at 48 hours (one generation); P. falciparum luciferase growth in erythrocytes, 48 h; Potency, µM (doses to about 28.7 µM), hits mostly inhibitors; actives 5.9% (n = 310,000)
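Luciferase-expressing P. falciparum in infected erythrocytes (2% hematocrit, 0.1% parasitemia final) in RPMI 1640/0.5% Albumax were exposed to compound for 48 hours at 37 C, 5% CO2; growth read as luminescence.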
Sm TGR inh – S. mansoni TGR enzyme inhibition; Q962Y6; purified TGR, DTNB reduction, TNB absorbance 405 nm; Potency, µM (titrated, usually from 114 µM), usual class: inhibitors; actives 3% (n = 360,000); AID 485364; note: nearly all actives have a fitted effect of over 60% in size
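Kinetic colorimetric format: TGR-catalysed, NADPH-driven DTNB reduction monitored via TNB absorbance. Enzyme dispensed at 20 nM; compound exposure 15 min at room temperature before reaction start.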
Pf growth 96h – P. falciparum growth inhibition at 96 hours; P. falciparum luciferase reporter growth, 96 h; Potency, µM (highest dose often 28.7 µM), hits mostly inhibitors; actives 6.9% (n = 320,000); AID 504834
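Cell-based qHTS: luciferase-tagged P. falciparum in erythrocytes (2% hematocrit, 0.05% parasitemia final) incubated with compounds for 96 hours, 37 C, 5% CO2; luciferase detection reagent then added and luminescence measured.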
Numbers stand for hits; – = inactive; ? = inconclusive; · = no result given. Shown are actives, neighbours in structure and some others; about 14% of the full set was active somewhere. Unless noted, calls come from the whole dose curve; as a rule, active = well fitted curve in the direction sought with a large enough effect; inconclusive = small, poorly fitted or top-dose-only effect, or another doubt; inactive = no such curve, though single readings can be large; an effect the other way counts as inactive or inconclusive.

SMILES	FBPA Giardia inh	HCMV inh	Pf growth 48h	Sm TGR inh	Pf growth 96h
CCOc1cc(C(=O)NCCc2csc3nc(-c4ccccc4F)nn23)cc(OCC)c1OCC	·	–	·	–	·
NC(=O)c1ccc(NC(=O)COC(=O)CNC(=O)c2sc3ccccc3c2Cl)cc1	·	–	–	–	?
COC(=O)c1cc(OC)c(OC)cc1NC(=O)c1ccc(C)cc1	–	–	·	–	–
CCCn1c(NC(=O)c2ccc(Cl)c(S(=O)(=O)N3CCCC3)c2)nc2ccccc21	–	-63.3	5.86µM	–	5.22µM
O=C(CCC1CCCCC1)Nc1ccc(C(=O)c2ccncc2)cc1	–	?	–	–	?
COc1cc(OC)cc(-c2c(-c3ccc(C(C)=O)cc3)c3cc(-c4cccc5[nH]ccc45)ccc3n2C)c1	·	–	·	·	·
CSc1ncccc1C(=O)OCC(=O)N1CCc2ccccc21	·	–	·	·	·
N=c1c2c(n(Cc3ccc([N+](=O)[O-])cc3)c3c1CCC3)CCCC2	–	-86	?	–	10µM
O=[N+]([O-])c1c(NCc2ccco2)ccc2nonc12	–	?	–	–	–
Cc1ccc(-n2c(NN)nc3ccccc3c2=O)c(C)c1	?	–	?	–	9.3µM
O=C(CC1N=C2c3ccccc3N=C(SCc3ccc(Cl)cc3)N2C1=O)NCc1ccco1 (centres undefined)	–	·	3.3µM	–	·
COc1ccccc1NC(=O)c1ccc(NC(=O)CSc2nc(N)cc(=O)[nH]2)cc1	·	?	–	–	–
COC(C(=O)N/N=C(\C)c1ccc(O)cc1)c1ccccc1 (centres undefined)	–	–	–	–	?
COc1cccc(NC(=O)c2cc(-c3cccnc3)nc3c(Cl)cccc23)c1	–	–	2.1µM	–	1.9µM
CSc1nc(N(C)NC(=O)c2ccc(Cl)cc2)c2ccccc2n1	–	-65	3.3µM	–	3.7µM
Cc1ccc(S(=O)(=O)N2[C@@H](c3cccc(Cl)c3)C(C(=O)O)=CC[C@H]2c2cccc(Cl)c2)cc1	·	–	?	–	–
O=C(NC(=S)Nc1ccc(N2CCOCC2)cc1)c1ccccc1	–	–	–	16µM	–
Cc1cc(C)cc(Oc2c(C(F)(F)F)oc3cc(OCC(=O)NC4CCCCC4)ccc3c2=O)c1	·	–	·	–	·
CC1CN(C(=O)Cn2cc(S(=O)(=O)CC(=O)N(C)c3ccccc3)c3ccccc32)CC(C)O1 (centres undefined)	·	–	–	–	13.1µM
COc1ccc(S(=O)(=O)Cc2ccc(C(=O)N3CCC(C(N)=O)CC3)o2)cc1	–	–	·	–	–
CC(C)(C)CN1CCNC(=O)C1CC(=O)N1CCOc2ccccc2C1 (centres undefined)	?	?	–	39.8µM	?
Cc1ccc(-n2c(O)c(/C=N/Nc3ccc(S(=O)(=O)N4CCOCC4)cc3[N+](=O)[O-])c3ccccc3c2=O)c(C)c1	–	-97.6	10.4µM	–	2.94µM
CC1(C)CC(=O)N(CC(=O)NCc2ccccc2)c2ccccc2S1(=O)=O	–	–	–	–	–
Fc1ccc(N2CCN(Cc3cccn3-c3nnc(N4CCN(C5CCCCC5)CC4)s3)CC2)cc1	·	–	·	–	·
CC(C(=O)NC1CCCC1)N(C(=O)Cn1nnc(-c2ccc(F)cc2)n1)c1ccccc1F (centres undefined)	–	–	?	–	?
SMILES	FBPA Giardia inh	HCMV inh	Pf growth 48h	Sm TGR inh	Pf growth 96h
CCOc1ccc(C(=O)O[C@H]2[C@H](Cc3ccccc3)NS(=O)(=O)[C@H]3C[C@@H]4C=C[C@]23O4)cc1	·	–	2.1µM	–	4.7µM
Cn1cccc1Cc1nnc(SCC(=O)Nc2cccc(Cl)c2)n1-c1ccc(F)cc1	–	–	?	–	8.3µM
CCNC(=S)N(Cc1ccc2c(c1)OCO2)C1CC(=O)N(c2ccc(F)cc2)C1=O (centres undefined)	–	–	9.3µM	–	?
O=C(CSc1ccc(-c2nc3ccccc3[nH]2)cn1)N1CCN(C(=O)c2ccco2)CC1	–	–	13µM	?	–
S=C(Nc1ccc2nccnc2c1)N1CCOCC1	14.1µM	–	–	–	?
Cc1ccc(-n2nc3c(N4CCC(C(=O)NCCc5ccco5)CC4)nnc(C)c3c2C)cc1	·	–	?	–	–
Cc1nc2ccccc2n1Cc1ccccc1	–	–	–	–	?
Cc1ccc(/C=C/C(=O)Nc2cccc(S(=O)(=O)N3CCOCC3)c2)o1	–	–	–	11.2µM	?
Cc1nsc(Nc2ccc([N+](=O)[O-])cc2)c1C#N	–	-64.1	–	–	–
COc1cccc(NC(=O)c2cc(Cl)nnc2Cl)c1	–	–	3.7µM	–	?
Cc1cccc(CNc2ncnc3ccc(-c4cccc(C#N)c4)cc23)c1	–	·	·	·	·
Cc1ccc(C)c(N2CCN(C(=S)Nc3ccc4nc(N5CCN(C)CC5)cc(C)c4c3)CC2)c1	–	?	10µM	–	–
